# Hits are enriched below; roughly 4% of the tested compounds scored in any of these assays.
# esBAF inh – inhibitors of esBAF chromatin remodeling in mouse ES cells; Bmi1-luciferase knock-in reporter, 24 h; 100% = twice the neutral-well signal; reporter increase, % at 12.5 µM; actives 2% (n = 350,000); AID 602393; in the data active means activation above about 40%; inconclusive means no clear call, values can overlap the other calls;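 further: 0% = median of the plate's neutral control wells and 100% = double that signal; a rise in the Bmi1 reporter signal indicates esBAF inhibition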
# Statin myotox sup – suppressors of simvastatin-induced myotoxicity in C2C12 myotubes; AID 602340; ATP luminescence, 48 h; scaled: DMSO 0, geranylgeraniol control 100; rescue of ATP level, % at 7.49 µM; actives 0.78% (n = 330,000);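 active means mean ATP rescue above about 67%, or every replicate alone reaching that limit, limit read from the data, passing the limit was not always enough; inconclusive means no clear call, values can overlap the other calls; inactive means mean under the limit and some replicate under it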;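 further: myotubes were challenged with 10 µM simvastatin during compound exposure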
# Wnt act – activates Wnt/beta-catenin signaling in a reporter cell assay; activator, plate reader; activation, % at 9.35 µM; actives 1.2% (n = 300,000); in the data active means activation above about 30%, passing the limit was not always enough; inconclusive means no clear call, values can overlap the other calls;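 further: 0% = neutral control wells and 100% = positive control wells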
# EBV LMP1 NFkB – reduces LMP1-driven NF-kappaB luciferase signal. LMP1-induced NF-kappaB luciferase reporter cells, luminescence. inhibition, % at 12.5 µM. AID 504558. actives 0.69% (n = 350,000); in the data active means inhibition above about 41%; inconclusive means no clear call, values can overlap the other calls;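 further: 0% = neutral control wells and 100% = reference inhibitor control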
# MITF act – activators of MITF-driven TRPM1 promoter activity in SK-MEL-5 cells. AID 588334. activation, % at 12.5 µM. actives 0.75% (n = 300,000). SK-MEL-5 TRPM1-promoter luciferase, 24 h; % of positive control, neutral wells = 0;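 active means mean activation of at least 80% with every replicate also reaching 80%; inconclusive means mean reaches 80% but some replicate falls short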;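 further: 0% = neutral control wells and 100% = parthenolide positive control wells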
# TRPM1 prom inh – inhibitors of MITF-driven TRPM1 promoter in melanoma cells | SK-MEL-5 TRPM1 promoter luciferase, 24 h | inhibition, % at 12.5 µM | actives 0.83% (n = 330,000);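 active means mean inhibition across replicates of 60% or more, whatever share of single replicates reaches that level; inconclusive means some that reach 60%, reason not given; inactive means mean inhibition across replicates below 60%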
# Starred values were filed as active, the others as inactive; i = inactive; ? = inconclusive; / = no result given.
SMILES,esBAF inh,Statin myotox sup,Wnt act,EBV LMP1 NFkB,MITF act,TRPM1 prom inh
O=C(O)/C=C/c1cn(-c2ccccc2)nc1-c1ccccc1,-9,90*,-1,-3,-1,2
Cc1cc(C)cc(N=c2c([N+](=O)[O-])nn(-c3ccc4c(c3)OCCO4)n2O)c1,12,-15,-7,16,-7,7
COc1cc(SC)ccc1C(=O)Nc1cccc(C)n1,45*,4,19,-3,101*,-101
Cc1nc(SCCC(=O)O)c2cc(-c3ccccc3)sc2n1,-73,67*,-1,37,-50,51
Cc1ccc(C(=O)NCCc2cccs2)cc1,-63,-4,-2,64*,-45,54
c1ccc(-c2cc(-c3nnc4n3N=C(c3ccc5ccccc5c3)CS4)[nH]n2)cc1,6,80*,/,0,20,-23
COc1ccc(C(=O)O/N=C(\N)c2ccc(OC)c(OC)c2)c(OC)c1,56*,-1,/,-13,54,-54
COc1ccc(CNC(=O)CN2CCN(C(c3ccccc3)c3ccccc3)CC2)cc1,/,/,-1,-3,-2,4
COc1cccc(S(=O)(=O)N[C@H]2CC[C@@H](CC(=O)NCc3ccncc3)O[C@H]2CO)c1,-2,-1,/,/,/,/
CNC(=O)C[C@H]1CC[C@H]2[C@H](COc3ccc(NC(=O)c4cscn4)cc3C(=O)N2C)O1,-3,8,/,/,/,/
Cc1ccccc1-c1nc(-c2ccccn2)no1,/,/,-4,61*,-73,74*
Cc1cccc(NS(=O)(=O)c2ccc(C(=O)NCCCN3CCCC3=O)cc2)c1C,3,12,-3,6,-18,19
Cc1ccc(-c2nnc(SCC(N)=O)n2C)cc1,-3,0,-1,-17,4,-1
COc1ccc(-c2cc(C(F)(F)F)nc(SCC(N)=O)n2)cc1,51*,-60,/,3,-5,4
CC(C)Cn1c(N)c(C(=O)COC(=O)c2c(O)c(Cl)cc(Cl)c2Cl)c(=O)n(C)c1=O,-2,2,-1,-6,-10,8
C=C1C(=O)O[C@@H]2[C@H]1[C@@H](OC(=O)/C(C)=C/C)C/C(C)=C\C(=O)/C=C(\C)[C@@H]2O,-86,59,-1,67*,-96,96*
Nc1ncnc2c1ncn2[C@@H]1O[C@H](C(=O)Nc2ccc(Oc3ccccc3)nc2)[C@@H](O)[C@H]1O,-3,9,-1,/,/,/
CCCCn1c(CCc2ccccc2)nc2cc3[nH]c(=O)c(C(C)C)nc3cc21,0,119*,-9,-8,-6,2
COc1ccc(C(=O)O/N=C(\N)c2ccccc2)c(OC)c1,/,/,-15,34,-35,35
COc1cc(OC)c(NC2c3ccccc3C(=O)N2c2cc(C)ccn2)cc1Cl (stereo unspecified),7,41,39*,-37,/,/
COCCn1c(SCC(=O)Nc2ccc(F)cc2)nc2ccccc2c1=O,-9,-8,-1,-15,/,-6
CN(CC(=O)Nc1ccc(F)cc1)CC(=O)N(C)C1(C#N)CCCCC1,-4,-10,0,4,14,-12
Cc1ccc(C2OC(=O)c3ccccc32)cc1 (stereo unspecified),-2,133*,-4,12,-3,0
COC(=O)c1ccc(-c2cc3onc(-c4ccccc4)c3c(=O)n2C)cc1,39,2,31*,-10,39,-37
Cc1ccc(/C=N/NC(=O)c2cc(C)oc2C)o1,8,-14,/,-1,20,-17
SMILES,esBAF inh,Statin myotox sup,Wnt act,EBV LMP1 NFkB,MITF act,TRPM1 prom inh
CC(C)(C)c1ccc(C(=O)NCCC(=O)N2CCCC2)cc1,47*,-8,26,-26,75,-71
O=C(NCc1ccncc1)C(=O)NCC1OCCN1S(=O)(=O)c1ccc(Cl)cc1 (stereo unspecified),/,/,-3,-1,-2,-13
Cc1ccc(C(=O)COC(=O)c2cc(=O)[nH]c3ccccc23)cc1C,88*,6,7,-9,50,-53
O=C(Nc1ccccc1)SC1CCCCC1,83*,1,9,-16,79,-76
COc1ccc(NC(=O)Nc2cnccn2)c(OC)c1,/,/,0,-7,-2,0
O=[N+]([O-])c1cccc(N=NNc2cccc([N+](=O)[O-])c2)c1,/,/,15,-43,/,/
COc1ccc(-c2cc(C(=O)Nc3cc(Cl)ccc3O)no2)cc1,?,-10,14,-20,113*,-107
Cc1cc(NC(=O)CN2C(=O)N(C)C3(CCCCC3)C2=O)ccc1Br,-4,-19,1,-7,11,-8
O=C(COC(=O)C12CC3CC(CC(O)(C3)C1)C2)Nc1ccc(Cl)cc1F,16,1,23,-20,93*,-88
CC(=O)Nc1ccc(Nc2nc(-c3cc4ccccc4oc3=O)cs2)cc1,90*,-2,0,17,/,8
O=C(Nc1ccccc1Cl)c1ccc2c(=O)n3c(nc2c1)CCC3,16,-3,51*,-3,71,-71
O=C(/C(=C/c1ccc(Cl)cc1)c1nc2ccccc2[nH]1)c1ccccc1,-69,-18,84*,86*,-86,84*
Cc1ccc(C(=O)C(C(=O)/C=C/c2ccccc2)=C2SCCCS2)cc1,-5,113*,/,-11,-86,86*
Cn1c(C(=O)N2CCCC(C(=O)N3CCN(C(=O)c4ccco4)CC3)C2)cc2sccc21 (stereo unspecified),-6,1,2,-15,-9,6
CC(C)C(CC(=O)NCc1ccco1)c1ccco1 (stereo unspecified),9,-3,-1,5,-4,-3
C[n+]1c(-c2ccccc2)cc2c(=Cc3ccc([N+](=O)[O-])cc3)c3ccccc3n21,/,/,-4,-5,-46,49
CCOc1ccc(Br)cc1C(=O)N/N=C/c1cccc(C)n1,2,-9,-1,12,-5,2
C=CCSc1nc(N)c2c(C)c(C)sc2n1,46*,4,12,4,/,-31
O=C(Nc1nc2ccsc2c(=O)s1)c1ccc(Cl)cc1,/,/,2,-8,/,-11
CC(=O)Nc1ccc(S(=O)(=O)NC2=C(N3CCN(C)CC3)C(=O)c3ccccc3C2=O)cc1,-1,14,1,3,-84,83*
Cc1nc2ncnn2c(N2CCN(C(=O)c3cccc(F)c3)CC2)c1Cc1ccccc1,11,-11,/,-1,-8,9
COc1cccc(Nc2nc(-c3sc(NC(=O)CC(C)C)nc3C)cs2)c1,0,-30,2,7,-25,29
O=C(Nc1ccc(N2CCOCC2)cc1)c1cnsn1,-82,-9,/,77*,-79,79*
COc1ccc(NC(=O)Nc2ccc3c(c2)C(=O)N([C@@H](C)CO)C[C@@H](C)[C@@H](CN(C)C)OCCCC[C@@H](C)O3)cc1,-3,-2,/,/,/,/
CCCCOC(=O)Nc1ccc(N2CCOCC2)cc1,?,-5,/,-11,72,-73
Oc1c(Br)cc(/C=N/Nc2ccc(Cl)nn2)cc1Br,1,7,1,-2,0,2
O=C(OCC(=O)N1CCc2ccccc21)[C@@H]1CCCN1S(=O)(=O)c1ccccc1F,2,2,-6,-9,1,0
Cc1ccccc1NC(=O)C(=O)Nc1ccccc1C,45*,4,27,-30,43,-37
Cc1cc(N/N=C/c2ccc(F)cc2)nc(-n2nc(C)cc2C)n1,/,/,0,/,/,/
CC(C)(C)OC(=O)N1CCC(NC(=O)c2ncn(Cc3ccccc3)c2C(=O)NC2CCN(C(=O)OC(C)(C)C)CC2)CC1,35,11,-6,-3,432*,i

# Compound activity from PubChem.
